Where “and” joins values, the source holds several entries; their conditions need not be identical. Identical values can stand only once. Calls of active or inactive are those of the source. The calls were made as follows: active = hit-call score of the fitted dose curve at least 0.9, where 1 is the maximum; inactive = score below 0.9.
read-out: TIMP metallopeptidase inhibitor 1 (TIMP1), TIMP1 (gene 7076); experiment: BSK_MyoF_TIMP1: BioMAP Diversity Plus: MyoF Assay for TIMP metallopeptidase inhibitor 1 (TIMP1) Biomarker Activity (AID 2284269); conditions: primary human lung fibroblasts
Procedure: BSK_MyoF is a cell-based, multiplexed-readout assay that uses lung fibroblasts, […], with measurements taken at 24 hours after chemical dosing in a microplate: 96-well plate.BSK_MyoF_TIMP1 is an assay component measured in the BSK_MyoF assay. It measures TIMP-1 antibody related to regulation of gene expression using ELISA technology.Data from the assay component BSK_MyoF_TIMP1 was analyzed at the endpoint, BSK_MyoF_TIMP1, in the positive analysis fitting direction relative to DMSO as the negative control and baseline of activity. Using a type of binding reporter, gain or loss-of-signal activity can be used to understand protein changes. To generalize the intended target to other relatable targets, this assay endpoint is annotated to the 'protease' intended target family, where the subfamily is 'matrix metalloproteinase'.
The levels of cell surface (or secreted, indicated by the prefix "s") biomarker endpoints were measured by ELISA. Overt cytotoxicity to cells in confluent adherent cultures (all systems other than the BT system) was assessed by measuring total protein levels using sulforhodamine B (SRB) staining in parallel cultures at the time of biomarker measurements, indicated as SRB endpoints. For proliferation assays for adherent cell types, individual cell types are cultured at sub-confluence and relative cell numbers quantified by SRB staining at time points optimized for each system (48 h: 3C and CASM3C systems; 72 h: BT and HDF3CGF systems; 96 h: SAg system). SRB was performed by staining cells with 0.1% SRB after fixation with 10% TCA and reading wells at 560 nm.Viability and proliferation of PBMC (T cells) was quantified by Alamar Blue reduction for the SAg and BT systems. For PBMC viability (referred to as PBMC Cytotoxicity within the assay endpoint names), cells were plated (75,000/well in a 96-well plate) and then chemical samples added for 1 h before addition of activators, SEB and TSST-1 (20 ng/mL final concentration each). Cells were incubated for 90 h. Then, Alamar Blue (20 uL/well) (Invitrogen, Cat DAL1100) was added for 6 h, and the plates were read with a fluorescence microplate reader at 546/580 nm (excitation/emission). For PBMC proliferation, cells were plated and activated as above but incubated for only 16 h prior to addition of Alamar Blue. Plates were read after 6 h.

Structure (SMILES)	outcome	AC50
C=CC(=O)OCCC(F)(F)C(F)(F)C(F)(F)C(F)(F)C(F)(F)C(F)(F)C(F)(F)C(F)(F)F	inactive	
CC1=NN(c2ccccc2)C(=O)C1	inactive	
CC[N+](CC)(CC)Cc1ccccc1	inactive	
CC(C)(C)c1ccc(O)c(O)c1		31.2 µM (active)
CCCCCc1ccc(O)cc1		20 µM (active)
O=C1OC2(c3ccccc31)c1cc(I)c(O)c(I)c1Oc1c2cc(I)c(O)c1I		7.73 µM (active)
O=C1c2ccc(O)c(O)c2C(=O)c2c(O)ccc(O)c21	inactive	
CCCCC(CC)C(=O)OCCOCCOCCOCCOC(=O)C(CC)CCCC (stereo not drawn)	inactive	
C=CC(C)(CCC=C(C)C)OC(C)=O (stereo not drawn)	inactive	
CCOC(=O)CN[C@@H](C(=O)N1CC[C@H]1C(=O)NCc1ccc(/C(N)=N/O)cc1)C1CCCCC1	inactive	
O=C(NCc1ncc(C(F)(F)F)cc1Cl)c1c(Cl)cccc1Cl	inactive	
C=COC(=O)C(C)(C)CCCCCC	inactive	
Cc1cccc2c1ccc1ccccc12	inactive	
Clc1ccc(Nc2nnc(Cc3ccncc3)c3ccccc23)cc1	inactive	
O=P(O)(O)CCC(F)(F)C(F)(F)C(F)(F)C(F)(F)C(F)(F)C(F)(F)C(F)(F)C(F)(F)F	inactive	
NC(=NCCCCCCN=C(N)/N=C(\N)Nc1ccc(Cl)cc1)/N=C(\N)Nc1ccc(Cl)cc1		4.84 µM (active)
O=C(O)CCC(F)(F)C(F)(F)C(F)(F)C(F)(F)C(F)(F)F	inactive	
COCN(COC)c1nc(N(COC)COC)nc(N(COC)COC)n1	inactive	
OCC(F)(F)C(F)(F)C(F)(F)C(F)(F)C(F)(F)C(F)(F)C(F)(F)C(F)(F)C(F)(F)C(F)(F)C(F)(F)F	inactive	

Structure (SMILES)	outcome	AC50
O=C(O)CCC(F)(F)C(F)(F)C(F)(F)C(F)(F)C(F)(F)C(F)(F)F	inactive	
CN(CCO)S(=O)(=O)C(F)(F)C(F)(F)C(F)(F)C(F)(F)C(F)(F)C(F)(F)C(F)(F)C(F)(F)F	inactive	
O=C(NO)c1ccccc1	inactive	
CN(Cc1cnc2nc(N)nc(N)c2n1)c1ccc(C(=O)N[C@@H](CCC(=O)O)C(=O)O)cc1	inactive	
OCCN1CN(CCO)CN(CCO)C1	inactive	
Cc1ccc(N=Nc2c(O)ccc3ccccc23)c(C)c1	inactive	
O=P(O)(O)CCC(F)(F)C(F)(F)C(F)(F)C(F)(F)C(F)(F)C(F)(F)F	inactive	
COC1=CC(=O)C[C@@H](C)[C@]12Oc1c(Cl)c(OC)cc(OC)c1C2=O	inactive	
Cc1ccc(C(=O)c2ccccc2)cc1	inactive	
CN(C)c1ccc(C(=C2C=CC(=[N+](C)C)C=C2)c2ccccc2)cc1		0.697 µM (active)
O=C(CC(=O)C(F)(F)C(F)(F)C(F)(F)F)c1cccs1	inactive	
Oc1cc2ccccc2cc1O	inactive	
O=C(O)C(F)(F)OC(F)(F)C(F)(F)OC(F)(F)C(F)(F)OC(F)(F)C(F)(F)C(F)(F)C(F)(F)F		8.18 µM (active) and 8.09 µM (active)
COc1cccc(O)c1	inactive	
COc1cc(OC)nc(NC(=O)NS(=O)(=O)Nc2ccccc2C(=O)N(C)C)n1	inactive	
O=S(=O)(O)C(F)(F)C(F)(F)C(F)(F)C(F)(F)C(F)(F)C(F)(F)C(F)(F)C(F)(F)C(F)(F)C(F)(F)F	inactive	
C[C@]12CC[C@@H]3c4ccc(O)cc4CC[C@H]3[C@@H]1C[C@@H](O)[C@@H]2O	inactive	
CCCCCCCCCCCCCCCCCC[N+](C)(C)Cc1ccccc1		4.88 µM (active)
C=CC(=C)CC/C=C(\C)CCC=C(C)C	inactive	

— PubChem BioAssay (EPA / NIEHS)
